Data published in PubChem BioAssay (Tox21).
Values joined by “and” are separate entries in the source; they are usually repeats but may differ in a detail not shown here. Equal entries are not always repeated. Records with an inconclusive call do not appear. Active and inactive are the calls of the source. Unless noted, the call rests on the fitted dose curve; in most records, active means well fitted curve in the direction sought with a large enough effect in the repeat runs; inconclusive means weak or mixed curves; inactive means no such curve, though single readings can be large; an effect the other way counts as inactive or inconclusive.

Experiments:
[1] = qHTS assay to identify small molecule antagonists of the thyroid receptor (TR) signaling pathway (AID 743065); further: nearly all actives have a fitted effect of over 55% in size; further: potency means the concentration at half of the fitted maximal effect
Method in brief: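 GH3.TRE-Luc rat pituitary cells carrying two TR response elements driving luciferase were plated for 4 h, given compound plus 1 nM T3 (final), and incubated 23.5 h at 37 C. ONE-Glo luminescence measured reporter inhibition; CellTiter-Fluor fluorescence tracked cytotoxicity.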

[2] = tested on: thyroid hormone receptor (rat, GH3 cells); assay: qHTS assay to identify small molecule agonists of the thyroid receptor (TR) signaling pathway (AID 743066; calls by dose curve)
[3] = target: Estrogen receptor (Homo sapiens) (UniProt P03372); assay: qHTS assay to identify small molecule antagonists of the estrogen receptor alpha (ER-alpha) signaling pathway (AID 743069; active means well fitted curve in the direction sought with a large enough effect in the signal ratio in the repeat runs, not every such curve was filed as active; the % refers to the signal ratio; further: potency means the concentration at half of the fitted maximal effect)
Estrogen receptor (Homo sapiens), sequence (P03372 whole entry, looked up): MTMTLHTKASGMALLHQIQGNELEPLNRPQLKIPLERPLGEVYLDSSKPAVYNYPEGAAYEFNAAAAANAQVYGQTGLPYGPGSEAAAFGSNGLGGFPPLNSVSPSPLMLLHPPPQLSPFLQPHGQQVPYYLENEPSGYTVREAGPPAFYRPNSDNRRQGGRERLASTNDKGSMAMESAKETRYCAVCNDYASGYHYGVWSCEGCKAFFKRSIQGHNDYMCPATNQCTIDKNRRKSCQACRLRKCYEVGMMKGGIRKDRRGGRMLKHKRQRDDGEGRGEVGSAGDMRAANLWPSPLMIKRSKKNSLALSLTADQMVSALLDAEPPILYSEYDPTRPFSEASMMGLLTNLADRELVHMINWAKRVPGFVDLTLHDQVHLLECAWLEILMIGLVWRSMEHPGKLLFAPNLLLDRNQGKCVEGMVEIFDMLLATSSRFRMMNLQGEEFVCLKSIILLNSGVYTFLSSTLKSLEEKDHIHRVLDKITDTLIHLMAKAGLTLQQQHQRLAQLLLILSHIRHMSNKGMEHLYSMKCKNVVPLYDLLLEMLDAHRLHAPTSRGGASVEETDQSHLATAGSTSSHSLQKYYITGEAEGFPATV
Method in brief: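 Estradiol-stimulated ER-alpha-UAS-bla HEK293 cells, 18 hr compound exposure at 37C. LiveBLAzer B/G substrate, 2 hr RT, fluorescence read.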

[4] = qHTS assay to identify small molecule antagonists of the estrogen receptor alpha (ER-alpha) signaling pathway - cell viability counter screen (AID 743074; calls by dose curve;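 further: HEK293 cells carrying ER-alpha-UAS-bla reporter stimulated with 17beta-estradiol; nearly all actives have a fitted effect of over 45% in size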; further: potency means the concentration at half of the fitted maximal effect)
[5] = target: Estrogen receptor (Homo sapiens) (UniProt P03372); assay: qHTS assay to identify small molecule agonists of the estrogen receptor alpha (ER-alpha) signaling pathway (AID 743075; calls by dose curve;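 further: HEK293 GripTite cells with ER-alpha and UAS-driven beta-lactamase reporter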; further: potency means the concentration at half of the fitted maximal effect)
[6] = target: Estrogen receptor (Homo sapiens) (UniProt P03372); assay: qHTS assay to identify small molecule agonists of the estrogen receptor alpha (ER-alpha) signaling pathway using the BG1 cell line (AID 743079); further: nearly all actives have a fitted effect of over 20% in size; further: potency means the concentration at half of the fitted maximal effect
[7] = qHTS assay to identify small molecule antagonists of the estrogen receptor alpha (ER-alpha) signaling pathway using the BG1 cell line (AID 743080; calls by dose curve;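 further: BG1 cells stimulated with 17beta-estradiol alongside compound; series mostly up to about 70 µM; nearly all actives have a fitted effect of over 25% in size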)
Method in brief: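 Quantitative HTS on the Tox21 10K library: BG1 cells with endogenous ER-alpha and ERE-luciferase reporter, 17beta-estradiol stimulation, 21.5 h compound exposure, luminescence endpoint with parallel fluorescence cytotoxicity counter-read.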

[8] = qHTS assay to identify small molecule antagonists of the estrogen receptor alpha (ER-alpha) signaling pathway using the BG1 cell line - cell viability counter screen (AID 743081);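 further: compound given together with 17beta-estradiol as the ER stimulus; nearly all actives have a fitted effect of over 45% in size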; further: potency means the concentration at half of the fitted maximal effect
[9] = target: Aromatase (Homo sapiens) (UniProt P11511); assay: qHTS assay to identify aromatase inhibitors (AID 743083); further: nearly all actives have a fitted effect of over 55% in size; further: potency means the concentration at half of the fitted maximal effect
Aromatase (Homo sapiens), sequence (P11511 whole entry, looked up): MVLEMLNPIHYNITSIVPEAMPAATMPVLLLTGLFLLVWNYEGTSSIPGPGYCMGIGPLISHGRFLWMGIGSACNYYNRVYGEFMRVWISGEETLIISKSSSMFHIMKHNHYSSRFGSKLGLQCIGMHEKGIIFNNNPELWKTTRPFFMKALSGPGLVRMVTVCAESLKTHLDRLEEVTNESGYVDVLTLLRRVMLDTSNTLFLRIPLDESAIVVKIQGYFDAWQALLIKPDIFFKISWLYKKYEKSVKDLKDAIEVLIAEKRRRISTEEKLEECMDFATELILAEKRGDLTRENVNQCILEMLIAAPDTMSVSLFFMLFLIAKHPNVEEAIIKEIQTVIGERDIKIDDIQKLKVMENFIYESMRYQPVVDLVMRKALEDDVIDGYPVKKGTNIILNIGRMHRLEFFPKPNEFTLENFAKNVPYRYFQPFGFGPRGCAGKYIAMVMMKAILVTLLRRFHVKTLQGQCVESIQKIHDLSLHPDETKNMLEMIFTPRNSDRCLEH

[10] = qHTS assay to identify aromatase inhibitors - cell viability counter screen (AID 743084);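 further: cells stimulated with testosterone during compound exposure; nearly all actives have a fitted effect of over 55% in size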; further: potency means the concentration at half of the fitted maximal effect
[11] = target: Aryl hydrocarbon receptor (Homo sapiens) (UniProt P35869); assay: qHTS assay to identify small molecule that activate the aryl hydrocarbon receptor (AhR) signaling pathway (AID 743085); further: nearly all actives have a fitted effect of over 15% in size; further: potency means the concentration at half of the fitted maximal effect;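 on activation: HG2L7.5c1 human HepG2 liver cells with stably integrated DRE-driven firefly reporter; series mostly up to about 70 µM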
Aryl hydrocarbon receptor (Homo sapiens), sequence (P35869 whole entry, looked up): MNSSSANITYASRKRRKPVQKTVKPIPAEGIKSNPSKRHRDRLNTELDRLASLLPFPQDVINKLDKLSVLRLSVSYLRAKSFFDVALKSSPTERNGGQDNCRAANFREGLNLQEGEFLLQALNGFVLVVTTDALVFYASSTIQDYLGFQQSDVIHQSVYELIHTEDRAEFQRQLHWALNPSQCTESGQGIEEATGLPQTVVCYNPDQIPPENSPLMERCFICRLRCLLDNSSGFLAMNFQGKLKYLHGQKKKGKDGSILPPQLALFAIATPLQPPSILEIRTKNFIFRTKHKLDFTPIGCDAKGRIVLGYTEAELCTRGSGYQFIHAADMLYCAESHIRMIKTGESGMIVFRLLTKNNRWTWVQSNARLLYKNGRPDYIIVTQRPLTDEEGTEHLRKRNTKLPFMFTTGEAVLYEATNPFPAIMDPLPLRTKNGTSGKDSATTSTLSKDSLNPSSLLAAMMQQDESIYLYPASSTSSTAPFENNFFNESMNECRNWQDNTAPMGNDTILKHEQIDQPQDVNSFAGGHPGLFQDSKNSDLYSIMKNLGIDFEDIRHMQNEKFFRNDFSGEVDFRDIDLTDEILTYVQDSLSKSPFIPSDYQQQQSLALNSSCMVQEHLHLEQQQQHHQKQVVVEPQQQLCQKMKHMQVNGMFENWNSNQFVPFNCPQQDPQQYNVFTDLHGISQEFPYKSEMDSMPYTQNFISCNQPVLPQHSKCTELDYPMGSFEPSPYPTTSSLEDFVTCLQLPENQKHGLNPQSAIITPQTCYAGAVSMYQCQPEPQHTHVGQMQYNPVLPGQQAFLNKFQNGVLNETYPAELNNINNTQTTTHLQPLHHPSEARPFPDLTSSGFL
Method in brief: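 HepG2 cells (HG2L7.5c1) stably carrying a firefly luciferase reporter driven by 20 dioxin responsive elements were exposed to compound for 24 h at 37C after a 5 h settling period; luminescence rise (ONE-Glo) indicated activation.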

[12] = qHTS assay to identify small molecule that activate the aryl hydrocarbon receptor (AhR) signaling pathway - cell viability counter screen (AID 743086); further: nearly all actives have a fitted effect of over 45% in size; further: potency means the concentration at half of the fitted maximal effect
Method in brief: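 HepG2-AhR-luc (HG2L7.5c1) cells, 4000/well, were preincubated 5 h at 37C, exposed to compound in qHTS format for 24 hr at 37C, then given CellTiter-Fluor for 30 min; viability was read as fluorescence in the reporter wells.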

[13] = target: Peroxisome proliferator-activated receptor gamma (Homo sapiens) (UniProt P37231); assay: qHTS assay to identify small molecule agonists of the peroxisome proliferator-activated receptor gamma (PPARg) signaling pathway (AID 743094; active means well fitted activation curve with a large enough effect in the signal ratio in the repeat runs, not every such curve was filed as active; the % refers to the signal ratio; further: potency means the concentration at half of the fitted maximal effect)
Peroxisome proliferator-activated receptor gamma (Homo sapiens), sequence (P37231 whole entry, looked up): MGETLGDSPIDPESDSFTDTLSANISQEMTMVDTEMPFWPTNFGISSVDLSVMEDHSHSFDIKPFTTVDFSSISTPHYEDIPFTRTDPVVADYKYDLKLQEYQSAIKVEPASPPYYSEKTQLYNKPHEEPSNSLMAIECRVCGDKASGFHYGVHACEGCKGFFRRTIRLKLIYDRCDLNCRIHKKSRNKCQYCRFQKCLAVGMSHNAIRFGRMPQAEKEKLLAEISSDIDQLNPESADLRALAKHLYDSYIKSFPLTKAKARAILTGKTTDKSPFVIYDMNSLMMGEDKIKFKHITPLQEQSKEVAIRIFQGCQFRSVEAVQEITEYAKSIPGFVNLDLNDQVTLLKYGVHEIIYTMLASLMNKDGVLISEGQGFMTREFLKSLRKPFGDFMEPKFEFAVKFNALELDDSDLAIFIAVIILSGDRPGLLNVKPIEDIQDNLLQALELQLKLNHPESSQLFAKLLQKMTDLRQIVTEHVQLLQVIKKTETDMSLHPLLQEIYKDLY
Method in brief: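 Following 5 h plating at 37C, PPARg-bla HEK293H cells receive compound or DMSO for 17 h; fluorescence intensity is recorded after LiveBLAzer B/G loading for 1 h at room temperature.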

[14] = target: Peroxisome proliferator-activated receptor gamma (Homo sapiens) (UniProt P37231); assay: qHTS assay to identify small molecule antagonists of the peroxisome proliferator-activated receptor gamma (PPARg) signaling pathway (AID 743191; calls by dose curve; further: nearly all actives have a fitted effect of over 30% in size; further: potency means the concentration at half of the fitted maximal effect)
Method in brief: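 GeneBLAzer PPARg UAS-bla HEK293H cells carrying a UAS-driven beta-lactamase reporter were plated at 3000 cells/well, preincubated 5 h at 37C, then given compound for 17 h at 37C; LiveBLAzer B/G FRET substrate was read after 1 h at room temperature.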

[15] = qHTS assay to identify small molecule antagonists of the peroxisome proliferator-activated receptor gamma (PPARg) signaling pathway - cell viability counter screen (AID 743194); settings: Potency: co-treated with 50 nM rosiglitazone unless noted; further: nearly all actives have a fitted effect of over 55% in size; further: potency means the concentration at half of the fitted maximal effect
Method in brief: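 PPARg-UAS-bla HEK293H cells were plated, rested 5 h at 37 C, then treated with compounds plus rosiglitazone (50 nM final) for 17 h at 37 C; viability was then read by CellTiter-Glo luminescence after 30 min at room temperature.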

[16] = qHTS assay for small molecule agonists of the antioxidant response element (ARE) signaling pathway (AID 743202; active means well fitted activation curve with a large enough effect in the signal ratio in the repeat runs, not every such curve was filed as active; the % refers to the signal ratio; further: potency means the concentration at half of the fitted maximal effect)
Method in brief: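 Compounds delivered in DMSO to ARE-bla HepG2 cells (2,000 cells/well, pre-incubated 5 h) and left 16 h at 37 C. LiveBLAzer B/G FRET substrate then added for 2 h at RT before fluorescence reading.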

[17] = qHTS assay for small molecule agonists of the antioxidant response element (ARE) signaling pathway - cell viability counter screen (AID 743203; calls by dose curve; further: nearly all actives have a fitted effect of over 55% in size; further: potency means the concentration at half of the fitted maximal effect)
Method in brief: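 Compounds in DMSO were pinned onto ARE-bla HepG2 cells plated 5 hrs earlier at 2,000 cells/well. Sixteen hours later at 37C/5% CO2, CellTiter-Glo was added and luminescence measured after 30 min at room temperature.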

[18] = qHTS assay for small molecule activators of the heat shock response signaling pathway - cell viability counter screen (AID 743209); further: nearly all actives have a fitted effect of over 50% in size; further: potency means the concentration at half of the fitted maximal effect
Method in brief: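 Counter screen for cytotoxicity in HeLa HSE-bla reporter cells. Treatment was 5 h at 37 C; viability was detected by luminescent ATP assay (CellTiter-Glo) in the same wells as the beta-lactamase read.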

[19] = qHTS assay for small molecule activators of the heat shock response signaling pathway (AID 743210; active means well fitted activation curve with a large enough effect in the signal ratio in the repeat runs, with a control signal flat, not every such curve was filed as active; the % refers to the signal ratio;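 further: HeLa cells with beta-lactamase reporter driven by heat shock elements; series mostly up to about 63 µM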)
Method in brief: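 Reporter gene assay: HeLa cells stably bearing an HSE-bla construct, compound treatment 5 h at 37 C, LiveBLAzer substrate 2.5 h at RT, fluorescence intensity.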

[20] = qHTS assay to identify small molecule agonists of the peroxisome proliferator-activated receptor delta (PPARd) signaling pathway - cell viability counter screen (AID 743211); further: nearly all actives have a fitted effect of over 55% in size; further: potency means the concentration at half of the fitted maximal effect
Method in brief: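 PPARd-bla HEK293H cells (UAS-beta-lactamase reporter) were treated with compounds for 17 h at 37 C. Viability was then read in the same wells by CellTiter-Glo luminescence after 30 min at room temperature.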

Measured: Potency

CC(C)OS(C)(=O)=O
inactive: all assays above

O=C(O)c1cc[c]([Hg][Cl])cc1
active: [1] 6.86 µM | [5] 49 µM [activator] | [9] 61.1 µM | [10] 61.1 µM | [15] 38.9 µM | [17] 54.5 µM | [20] 49 µM
inactive: [2] | [3] | [4] | [8] | [11] | [12]

Clc1ccc(C(c2ccccc2Cl)C(Cl)(Cl)Cl)cc1 (centres undefined)
active: [1] 27.5 µM and 40.2 µM | [17] 61.5 µM | [20] 49.3 µM and 28.7 µM
not listed: [5] | [6] | [14] | [15] | [16] | [19]
inactive: all other assays above

COP(=O)(OC)SCn1c(=O)oc2cc(Cl)cnc21
active: [9] 19.3 µM | [11] 43.3 µM
not listed: [7] | [10] | [14] | [16] | [17] | [18]
inactive: all other assays above

CC1(C)CN=C(NN=C(/C=C/c2ccc(C(F)(F)F)cc2)/C=C/c2ccc(C(F)(F)F)cc2)NC1
inactive: [2]
active: [1] 12.2 µM | [3] 49 µM [cytotoxic] | [4] 43.6 µM | [6] 3.06 µM | [8] 61.1 µM | [9] 8.63 µM | [10] 13.7 µM | [11] 1.22 µM | [12] 27.3 µM | [15] 9.77 µM | [17] 8.63 µM | [18] 24.5 µM | [20] 7.76 µM

N#CCCSCCC#N
not listed: [6]
inactive: all other assays above

CCOCCOC(C)=O
not listed: [4] | [8] | [11] | [13] | [14] | [16] | [18]
inactive: all other assays above

CC(C)CC(C)N (centres undefined)
not listed: [14] | [15]
inactive: all other assays above

N#CCCC(Br)(C#N)CBr (centres undefined)
active: [1] 13.7 µM | [9] 24.3 µM | [10] 27.3 µM | [18] 49 µM
not listed: [13] | [14] | [15] | [16] | [17] | [19]
inactive: all other assays above

CS(=O)(=O)c1ccc(C(=O)C2C(=O)CCCC2=O)c([N+](=O)[O-])c1
active: [1] 69.8 µM
not listed: [4] | [10] | [13] | [14] | [15] | [16]
inactive: all other assays above

Fc1cccc(Cl)c1CCl
not listed: [3] | [16] | [18]
inactive: all other assays above

CCC(C)(C)C(=O)OC1=C(c2ccc(Cl)cc2Cl)C(=O)OC12CCCCC2
active: [1] 54.5 µM | [6] 54.5 µM | [13] 1.74 µM | [17] 30.6 µM | [18] 54.9 µM
not listed: [3] | [7] | [14] | [15] | [16] | [19]
inactive: all other assays above

CC(c1ccc(O)cc1)c1ccc(O)cc1
active: [14] 36.5 µM | [16] 25.6 µM
not listed: [3] | [5] | [6] | [10] | [11]
inactive: all other assays above

C[C@]12CC[C@H]3[C@@H](CCC4=CC(=O)CC[C@@]43C)[C@@H]1CC[C@@H]2O
active: [1] 30.4 µM
not listed: [3] | [5] | [6] | [14] | [16]
inactive: all other assays above
